In PubChem BioAssay (NCATS):
Inconclusive results are not listed. Calls of active or inactive are those of the source. Unless noted, calls come from the whole dose curve; as a rule, active = well fitted curve in either direction with a large enough effect (not every such curve was filed as active); inconclusive = small, poorly fitted or top-dose-only effect, or another doubt; inactive = flat fitted curve, though single readings scatter.

Assays:
[1] = target: Lysosomal acid glucosylceramidase (Homo sapiens) (UniProt P04062); test: Glucocerebrosidase-p2 (AID 348; in the data active = potency below about 10 µM; note: potency is the fitted concentration of half-maximal effect); conditions: purified GBA, blue fluorogenic substrate, 40 min
Lysosomal acid glucosylceramidase (Homo sapiens), sequence (P04062 whole entry, looked up): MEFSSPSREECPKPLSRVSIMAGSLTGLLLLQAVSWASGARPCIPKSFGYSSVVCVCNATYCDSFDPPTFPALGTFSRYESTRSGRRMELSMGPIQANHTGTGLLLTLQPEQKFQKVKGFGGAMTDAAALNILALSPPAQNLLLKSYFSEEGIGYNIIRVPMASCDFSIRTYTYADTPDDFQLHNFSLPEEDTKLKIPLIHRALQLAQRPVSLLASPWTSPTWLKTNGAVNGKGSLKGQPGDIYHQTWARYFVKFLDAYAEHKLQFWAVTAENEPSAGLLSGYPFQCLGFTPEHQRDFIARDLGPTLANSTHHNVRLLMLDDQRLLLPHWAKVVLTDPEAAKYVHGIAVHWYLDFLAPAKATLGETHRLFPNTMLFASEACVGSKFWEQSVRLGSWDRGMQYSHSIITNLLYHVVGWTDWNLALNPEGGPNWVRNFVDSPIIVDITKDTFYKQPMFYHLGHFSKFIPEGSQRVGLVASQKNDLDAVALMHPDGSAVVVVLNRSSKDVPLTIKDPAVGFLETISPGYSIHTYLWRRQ
How it was run: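 Compounds titrated from 0.6 nM upwards against 0.2 nM enzyme in pH 5.9 citric acid/KH2PO4, taurocholate, tween-20; blue fluorogenic substrate 80 uM, 40 min room temperature, stopped and read Ex 365/Em 440 for AC50.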

[2] = NFAT Signaling Pathway (AID 444); conditions: Jurkat NFAT-bla M1, carbachol, beta-lactamase ratio, 5 h; at 7.69 µM (top of the series) unless noted;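 note: carbachol stimulus at about its EC50 of 1 µM final; % is set by controls: 0 for no effect and ±100 for the full control effect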
How it was run: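 Jurkat cells carrying an NFAT-driven β-lactamase reporter and co-transfected muscarinic M1 receptor were treated with compound plus carbachol (1 uM final, an EC50 level) for 5 h at 37 °C. CCF4 loading followed for 1 h at RT; 460/530 nm ratio gave %activity.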

[3] = Stat Signaling Pathway (AID 446); conditions: ME-180 SIE beta-lactamase reporter, IL-6 stimulated, 5 h; at 7.69 µM (top of the series) unless noted;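 note: ME-180 cervical cancer cells given 40 pM IL-6 alongside compound; SIE-controlled beta-lactamase reporter measured as 460/530 nm FRET emission ratio; % is set by controls: 0 for no effect and ±100 for the full control effect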
How it was run: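 ME-180 SIE-bla cells; overnight plating; cpd + IL-6 40 pM, 5 h, 37 C; LiveBLAzer 2.5 h RT; 460/530 nm emission ratio. Normalized to 300 pM IL-6 and 125 nM JAK inhibitor controls.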

[4] = target: Glucocorticoid receptor (Homo sapiens) (UniProt P04150); test: GR-GFP Redistribution (AID 450;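 active = compounds whose dose series gives a full or clear partial fitted curve of increased nuclear translocation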; note: potency is the fitted concentration of half-maximal effect); conditions: U2OS GR-GFP nuclear translocation, laser cytometry, 2 h
Glucocorticoid receptor (Homo sapiens), sequence (P04150 whole entry, looked up, the tested form may be a part): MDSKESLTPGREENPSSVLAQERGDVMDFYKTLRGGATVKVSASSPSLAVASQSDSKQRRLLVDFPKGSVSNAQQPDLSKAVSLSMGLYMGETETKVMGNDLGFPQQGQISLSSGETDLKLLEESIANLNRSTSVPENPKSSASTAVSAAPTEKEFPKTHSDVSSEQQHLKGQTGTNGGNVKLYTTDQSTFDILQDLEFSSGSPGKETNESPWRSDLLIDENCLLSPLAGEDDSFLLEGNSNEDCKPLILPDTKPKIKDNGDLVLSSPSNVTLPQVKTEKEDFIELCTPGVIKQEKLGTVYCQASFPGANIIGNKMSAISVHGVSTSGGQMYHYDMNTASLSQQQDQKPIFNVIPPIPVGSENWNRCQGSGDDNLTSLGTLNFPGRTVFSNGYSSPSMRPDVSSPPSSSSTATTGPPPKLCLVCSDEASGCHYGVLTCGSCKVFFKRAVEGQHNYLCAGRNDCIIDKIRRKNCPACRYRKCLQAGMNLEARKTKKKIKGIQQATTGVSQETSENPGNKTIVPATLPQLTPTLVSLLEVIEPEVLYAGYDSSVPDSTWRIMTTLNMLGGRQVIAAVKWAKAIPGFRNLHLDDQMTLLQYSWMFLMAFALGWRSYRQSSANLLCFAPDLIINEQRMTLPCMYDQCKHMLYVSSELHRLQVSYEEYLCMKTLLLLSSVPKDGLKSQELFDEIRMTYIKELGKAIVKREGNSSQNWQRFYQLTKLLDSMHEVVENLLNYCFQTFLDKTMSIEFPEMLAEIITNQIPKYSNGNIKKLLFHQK

[5] = target: Glucocorticoid receptor (Homo sapiens) (UniProt P04150); test: GR-EFC Redistribution (AID 451; calls by dose curve; note: potency is the fitted concentration of half-maximal effect); conditions: CHO-K1 GR-EFC translocation, beta-gal luminescence, 2 h
How it was run: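 CHO-K1 cells stably expressing nuclear-localized β-gal enzyme acceptor and GR fused C-terminally to the enzyme donor fragment; ligand-driven nuclear translocation restores β-gal by complementation. Compounds titrated up to 46 uM final, 2 h at 37 °C; luminescence read.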

[6] = target: Mitogen-activated protein kinase 10 (Mus musculus) (UniProt Q61831); test: JNK3 AlphaScreen Assay (AID 530); conditions: JNK3 lysate, c-Jun phosphorylation; series mostly up to 57.1 µM;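 note: kinase came from lysate of stimulated human HepG2 cells; signal reports phosphorylation of biotinylated GST-cJun 1-79 at Ser73 with 10 µM ATP; % is set by controls: 0 for no effect and ±100 for the full control effect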
How it was run: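 JNK3 came from HepG2 lysates pre-activated with IL-1beta and TNF-alpha and phosphorylated biotinylated GST-cJun (1-79) at 10 uM ATP, pH 7.6, room temperature. Compounds were titrated. AlphaScreen signal used anti-phospho-cJun (Ser73) antibody.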

[7] = target: 3',5'-cyclic-AMP phosphodiesterase 4B (Homo sapiens) (UniProt Q07343); test: qHTS Assay for Inhibitors of PDE-IV (AID 607; active = well fitted activation curve with a large enough effect in the main read-out, with a control signal flat, not every such curve was filed as active; note: % of control where 0% means no effect); conditions: HEK293 ACTOne CNG channel cells, membrane potential fluorescence; series mostly up to 22.9 µM
3',5'-cyclic-AMP phosphodiesterase 4B (Homo sapiens), sequence (Q07343 whole entry, looked up): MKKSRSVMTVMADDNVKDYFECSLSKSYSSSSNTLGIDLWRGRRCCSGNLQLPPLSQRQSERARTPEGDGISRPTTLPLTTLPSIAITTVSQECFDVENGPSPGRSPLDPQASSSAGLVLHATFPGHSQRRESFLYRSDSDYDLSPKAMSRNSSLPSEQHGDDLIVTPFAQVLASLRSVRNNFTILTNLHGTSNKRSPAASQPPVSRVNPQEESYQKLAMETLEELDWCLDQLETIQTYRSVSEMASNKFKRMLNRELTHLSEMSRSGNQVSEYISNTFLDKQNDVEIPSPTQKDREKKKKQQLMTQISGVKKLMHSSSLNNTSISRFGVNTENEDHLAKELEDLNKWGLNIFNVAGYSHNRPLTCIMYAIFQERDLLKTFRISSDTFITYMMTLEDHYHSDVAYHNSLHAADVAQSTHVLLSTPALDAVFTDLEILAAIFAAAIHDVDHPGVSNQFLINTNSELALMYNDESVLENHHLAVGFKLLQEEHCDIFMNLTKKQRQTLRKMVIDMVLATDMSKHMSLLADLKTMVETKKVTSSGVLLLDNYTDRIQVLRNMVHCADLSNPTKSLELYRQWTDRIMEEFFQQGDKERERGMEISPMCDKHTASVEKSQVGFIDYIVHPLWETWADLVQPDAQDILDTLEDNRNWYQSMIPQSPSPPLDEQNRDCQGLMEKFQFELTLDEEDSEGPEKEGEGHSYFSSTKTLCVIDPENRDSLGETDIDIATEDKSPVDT
How it was run: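 ACTOne HEK293 cells carry a modified cAMP-gated CNG channel and express endogenous PDE4; plated 1000 cells/well, compounds up to 22.9 uM final. Membrane-potential dye fluorescence (ex 535/em 590) was read; parental cells received 10 uM forskolin + 100 uM RO 20-1724.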

[8] = Confirmatory qHTS for small molecule stabilizers of the endoplasmic reticulum resident proteome: Secreted ER Calcium Modulated Protein (SERCaMP) assay (AID 1508628; active = well fitted curve in the direction sought with a large enough effect; an effect the other way counts as inactive or inconclusive; note: nearly all actives have a fitted effect of over 40% in size; note: potency is the fitted concentration of half-maximal effect); conditions: SERCaMP secreted luciferase ER calcium/proteostasis reporter; series mostly up to 76.3 µM
How it was run: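 We seeded SH-SY5Y-GLuc-SERCaMP cells, added compounds (three concentrations in the primary run, eleven up to 76.6 uM in confirmation), incubated 16 h, depleted ER calcium with thapsigargin, and read luciferase 4 h later.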

[9] = AP1 Signaling Pathway (AID 357); conditions: ME-180 (cervical carcinoma) AP-1-bla reporter, EGF-induced, beta-lactamase ratio, 5 h; at 7.69 µM (top of the series) unless noted;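 note: ME-180 reporter cells stimulated with EGF at its EC50 level; % is set by controls: 0 for no effect and ±100 for the full control effect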
How it was run: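 Beta-lactamase reporter under AP-1 response element, ME-180 background. Stimulus: EC50 EGF. Compound exposure 5 h, 37 °C. Detection: CCF4, 2.5 h RT, 460/530 nm. Values: AC50 from titration.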

[10] = target: Cytochrome P450 1A2 (Homo sapiens) (UniProt P05177); test: p450-cyp1a2 (AID 410; calls by dose curve; note: potency is the fitted concentration of half-maximal effect); conditions: recombinant CYP1A2, luciferin-ME demethylation, luminescence; series mostly up to 57 µM
Cytochrome P450 1A2 (Homo sapiens), sequence (P05177 whole entry, looked up): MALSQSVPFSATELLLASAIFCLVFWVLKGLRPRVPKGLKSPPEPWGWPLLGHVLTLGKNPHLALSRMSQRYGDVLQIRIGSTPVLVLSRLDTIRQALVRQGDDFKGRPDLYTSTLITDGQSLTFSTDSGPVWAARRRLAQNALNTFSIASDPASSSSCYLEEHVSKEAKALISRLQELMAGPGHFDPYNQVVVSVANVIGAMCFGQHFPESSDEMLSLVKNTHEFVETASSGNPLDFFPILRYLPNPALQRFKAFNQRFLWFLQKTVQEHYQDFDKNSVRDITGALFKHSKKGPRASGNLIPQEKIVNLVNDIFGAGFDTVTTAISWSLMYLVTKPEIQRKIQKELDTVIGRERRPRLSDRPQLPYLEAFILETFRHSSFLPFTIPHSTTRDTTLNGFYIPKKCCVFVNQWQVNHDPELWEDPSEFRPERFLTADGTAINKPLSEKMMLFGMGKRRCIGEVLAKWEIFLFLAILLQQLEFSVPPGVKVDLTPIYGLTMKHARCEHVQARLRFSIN
How it was run: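 Human CYP1A2 (20nM) demethylated Luciferin-ME at its Km (100uM) in 100mM KPO4. After 10 min compound preincubation, NADPH regeneration ran the reaction 60 min at room temperature. Luciferin was read by luminescence, normalized to 57 uM furafylline.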

[11] = Confirmation and Secondary Assay for Modulators of Hemoglobin Beta Chain Splicing at IVS2 654 locus (AID 910; active = well fitted curve in the direction sought with a large enough effect; an effect the other way counts as inactive or inconclusive;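 note: per-well total GFP intensity by laser scanning cytometry after 2-day treatment; % of control where 0% means no effect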); conditions: HeLa EGFP-654 splicing reporter, GFP fluorescence, 48 h; series mostly up to 38.3 µM
How it was run: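 HeLa cells stably carrying EGFP interrupted by mutant beta-globin IVS2-654 intron (CMV-driven) were treated with compound for 2 days at 37C; corrected splicing was scored as total peak GFP intensity per well (488 nm excitation, 500-520 nm emission).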

[12] = qHTS Assay for Lipid Storage Modulators (AID 1519; calls by dose curve); conditions: Drosophila S3 cells, BODIPY lipid droplet/cell ratio, laser cytometry, cells loaded with oleic acid; for activity change, negative = inhibition: at 57.5 µM (top of the series)
How it was run: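 Cells seeded at 5,000 per well were treated with compounds over a concentration series and loaded with oleic acid (400 uM, as added). Lipid droplet fluorescence (488 nm excitation, 500-530 nm channel) was read by laser-scanning cytometry and normalized to 20 uM Triacsin C.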

[13] = target: Ubiquitin carboxyl-terminal hydrolase 1 (Homo sapiens) (UniProt O94782); test: Inhibitors of USP1/UAF1: Pilot qHTS (AID 504865; active = well fitted curve in the direction sought with a large enough effect; an effect the other way counts as inactive or inconclusive;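 note: rhodamine fluorescence freed from ubiquitin-rhodamine substrate followed over time; top concentration of the series differs between compounds; % is set by controls: 0 for no effect and ±100 for the full control effect; nearly all actives have a fitted effect of over 35% in size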); conditions: purified USP1/UAF1, Ub-rhodamine cleavage fluorescence; series mostly up to 54.9 µM
Ubiquitin carboxyl-terminal hydrolase 1 (Homo sapiens), sequence (O94782 whole entry, looked up): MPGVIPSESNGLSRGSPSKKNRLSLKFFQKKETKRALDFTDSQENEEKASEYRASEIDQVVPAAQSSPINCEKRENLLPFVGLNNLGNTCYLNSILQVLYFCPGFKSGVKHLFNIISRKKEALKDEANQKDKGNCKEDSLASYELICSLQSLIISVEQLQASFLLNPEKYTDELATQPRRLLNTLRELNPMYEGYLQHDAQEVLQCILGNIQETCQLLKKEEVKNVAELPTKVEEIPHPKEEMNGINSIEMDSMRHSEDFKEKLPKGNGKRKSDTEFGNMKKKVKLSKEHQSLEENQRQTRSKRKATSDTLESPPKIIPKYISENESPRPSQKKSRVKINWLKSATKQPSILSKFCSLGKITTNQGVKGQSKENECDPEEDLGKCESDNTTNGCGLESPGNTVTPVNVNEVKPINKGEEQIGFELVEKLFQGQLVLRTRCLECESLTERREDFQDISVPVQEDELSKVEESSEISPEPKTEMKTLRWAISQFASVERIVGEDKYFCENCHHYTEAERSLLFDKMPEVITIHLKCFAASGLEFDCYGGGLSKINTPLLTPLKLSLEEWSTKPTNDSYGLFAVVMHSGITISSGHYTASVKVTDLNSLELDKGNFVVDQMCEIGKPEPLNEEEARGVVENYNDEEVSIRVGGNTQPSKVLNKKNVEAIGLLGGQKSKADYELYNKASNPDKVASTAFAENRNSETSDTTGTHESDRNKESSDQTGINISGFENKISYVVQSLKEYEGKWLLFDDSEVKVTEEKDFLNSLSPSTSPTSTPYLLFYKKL
How it was run: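 1nM USP1/UAF1 + cpd, 15 min RT; start w/ Ub-Rho 150nM final; kinetic FL 480/540 nm, 6 reads q60 s. Buffer 50mM HEPES pH 7.8, 0.5mM EDTA, 1mM TCEP, 0.01% Tween-20, 0.1 mg/ml BSA.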

[14] = Cell Viability qHTS for small molecule stabilizers of the endoplasmic reticulum resident proteome (AID 1508629; active = well fitted curve in the direction sought with a large enough effect; an effect the other way counts as inactive or inconclusive); conditions: cell viability counter-screen, 100 nM thapsigargin for final 4 h
[15] = target: Cytochrome P450 3A4 (Homo sapiens) (UniProt P08684); test: qHTS Assay for Activators of Cytochrome P450 3A4 (AID 885; active = well fitted curve in the direction sought with a large enough effect; an effect the other way counts as inactive or inconclusive; note: nearly all actives have a fitted effect of over 65% in size); conditions: recombinant CYP3A4, Luciferin-PPXE luminescence, 60 min; series mostly up to 57.1 µM
Cytochrome P450 3A4 (Homo sapiens), sequence (P08684 whole entry, looked up): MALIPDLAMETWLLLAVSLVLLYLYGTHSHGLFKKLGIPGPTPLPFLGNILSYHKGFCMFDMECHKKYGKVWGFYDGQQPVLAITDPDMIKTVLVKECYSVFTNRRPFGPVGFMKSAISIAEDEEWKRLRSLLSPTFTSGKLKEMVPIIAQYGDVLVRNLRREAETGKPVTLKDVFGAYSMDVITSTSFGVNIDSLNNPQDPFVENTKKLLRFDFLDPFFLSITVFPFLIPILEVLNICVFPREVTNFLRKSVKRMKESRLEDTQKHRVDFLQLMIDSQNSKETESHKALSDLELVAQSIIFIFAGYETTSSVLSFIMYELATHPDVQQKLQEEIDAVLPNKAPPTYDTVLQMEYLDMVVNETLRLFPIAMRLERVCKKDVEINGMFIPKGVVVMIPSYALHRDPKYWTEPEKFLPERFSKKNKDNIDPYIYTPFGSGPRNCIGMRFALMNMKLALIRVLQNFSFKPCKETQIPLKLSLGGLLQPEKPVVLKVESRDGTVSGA
How it was run: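 20nM CYP3A4 + 25uM Luciferin-PPXE (=KM), 200mM KPO4; cpd 10 min RT; NADPH regen, 60 min RT; stop w/ detection buffer, 20 min; luminescence. Normalized to 57 uM ketoconazole.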

[16] = measured here: cell count channel max response
[17] = measured here: lipid channel max response

SMILES	Potency [1]	activity change, negative = inhibition [2]	activity, negative = inhibition [3]	Potency [4]	Potency [5]	outcome [6]	Potency [7]	Potency [8]	activity change, negative = inhibition [9]	Potency [10]	outcome [11]	activity change, negative = inhibition [12]	max response [12, 16] [%]	max response [12, 17] [%]	Potency [13]	max response [14]	Potency [15]
COc1cccc(Nc2ncc3nc(-c4ccccc4)c(=O)n(C[C@H]4CCCO4)c3n2)c1	> 11.4 µM (inactive)	-8.66% (inactive)	4.51% (inactive)	> 9.22 µM (inactive)	> 46 µM (inactive)	inactive	inactive	39.8 µM (active)	–	–	–	–	–	–	–	–	–
Cc1cccc(CNc2cc(-c3ccccc3CN(C)C)ncn2)c1	> 11.4 µM (inactive)	–	11.7% (inactive)	> 46 µM (inactive)	> 46 µM (inactive)	inactive	–	–	9.15% (inactive)	25.1 µM (active)	inactive	2.35% (inactive)	2.52	10	inactive	-21.4% (inactive)	–
CN1CCN(c2ncnc3ccc(-c4ccccc4C#N)cc23)CC1	> 11.4 µM (inactive)	-9.23% (inactive)	19.8% (inactive)	> 46 µM (inactive)	> 46 µM (inactive)	inactive	–	inactive	15.1% (inactive)	3.16 µM (active)	inactive	3.92% (inactive)	-20.1	-16	–	–	inactive
O=c1c(-c2ccccc2)nc2cnc(N3CCNCC3)nc2n1Cc1cccs1	> 11.4 µM (inactive)	–	–	> 9.22 µM (inactive)	> 46 µM (inactive)	–	inactive	inactive	–	–	–	–	–	–	–	–	–
Cc1ccccc1-c1nc(NC2CCNCC2)c2ccccc2n1	> 11.4 µM (inactive)	0.36% (inactive)	-7.16% (inactive)	> 46 µM (inactive)	> 46 µM (inactive)	inactive	inactive	31.6 µM (active)	19.1% (inactive)	20 µM (active)	inactive	–	–	–	–	–	–
N#CCCn1c(=O)c(-c2cc(F)cc(F)c2)nc2cnc(OCc3ccccc3)nc21	> 11.4 µM (inactive)	–	3.6% (inactive)	> 9.22 µM (inactive)	> 46 µM (inactive)	inactive	inactive	44.7 µM (active)	-10.3% (inactive)	6.31 µM (active)	–	–	–	–	–	–	inactive
N#CCCn1c(=O)c(CCc2ccccc2)nc2cnc(OCc3ccccc3)nc21	> 11.4 µM (inactive)	-3.34% (inactive)	-0.503% (inactive)	> 9.22 µM (inactive)	> 46 µM (inactive)	–	–	31.6 µM (active)	-4.26% (inactive)	12.6 µM (active)	–	–	–	–	–	–	inactive
Cc1noc(C)c1C(=O)N1CCC2(CCN(Cc3ccc(C#N)cc3)CC2)CC1	> 11.4 µM (inactive)	–	2.67% (inactive)	–	> 46 µM (inactive)	–	inactive	–	22% (inactive)	–	–	-1.31% (inactive)	9.89	10.9	–	–	–
